Measurements from PubChem BioAssay (NCI).
Values joined by “and” are separate entries in the source; they are usually repeats but may differ in a detail not shown here. Equal values may be shown once. About 83,000 compounds went through this panel and 20% of them were active in at least one assay; those are over-represented in the sample as a whole.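 Interpretation: 100, growth as untreated; towards 0, rising growth inhibition; 0, no net growth; 0 to -100, cell death. Compounds scoring below 10 were considered active.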 Values without a mark were called inactive. Active and inactive are the calls of the source.

Assays:
Assay in all cases: NCI-60 one-dose screen, 48 h (100 = growth as untreated, 0 = no growth, -100 = all killed)
Details in all cases: 10 µM unless noted
SR leukemia = system: SR leukemia
RPMI-8226 leukemia = system: RPMI-8226 leukemia
OVCAR-8 ovarian = system: OVCAR-8 ovarian
OVCAR-5 ovarian = system: OVCAR-5 ovarian
OVCAR-4 ovarian = system: OVCAR-4 ovarian
SK-OV-3 ovarian = system: SK-OV-3 ovarian
IGROV1 ovarian = system: IGROV1 ovarian
OVCAR-3 ovarian = system: OVCAR-3 ovarian
HS 578T breast = system: HS 578T breast
NCI/ADR-RES ovarian = system: NCI/ADR-RES ovarian

SMILES | growth (SR leukemia) | growth (RPMI-8226 leukemia) | growth (OVCAR-8 ovarian) | growth (OVCAR-5 ovarian) | growth (OVCAR-4 ovarian) | growth (SK-OV-3 ovarian) | growth (IGROV1 ovarian) | growth (OVCAR-3 ovarian) | growth (HS 578T breast) | growth (NCI/ADR-RES ovarian)
CC1=C(C(=O)Nc2ccccc2)C(c2ccc3ccccc3c2)n2c(nc3ccccc32)N1 (stereo not given) | 38.4% | 40.8% | 6.23% (active) | 97.9% | -35.4% (active) | 107% | 67.4% | -21.9% (active) | 40.3% | 41.4%
O=C(CSc1nnc(-c2ccc(-c3nc4ccccc4[nH]3)cc2)o1)Nc1ccccc1 | 34.1% | 56.5% | 31.5% | 86% | 94% | 84.7% | 85% | 92.2% | 70.9% | 76.3%
Cc1ccc(C(=O)Nc2cc(-n3cnc(F)c3)cc(C(F)(F)F)c2)cc1C#Cc1cnc2cccnn12 | 18.6% | 33.1% | 66.8% | 68.3% | 77.4% | 114% | 71.5% | 119% | 35.8% | 57.2%
CCc1ccc(SC2c3cc(OC)ccc3Oc3nc(N)c(C#N)c(N)c32)cc1 (stereo not given) | -62% (active) | -15.6% (active) | 0.0543% (active) | -4.3% (active) | -13.3% (active) | -23.3% (active) | -69.6% (active) | -48.3% (active) | -40.5% (active) | 0.784% (active)
Cc1ccc2nc(NC(=O)Nc3cccc(Cl)c3)sc2c1 | 89.9% | 96.7% | 107% | 118% | 99.5% | 102% | 98.4% | 123% | 116% | 93.9%
CN1CCN(C(=O)CCN(C(=O)Oc2cc3c(c4ccccc24)[C@H](CCl)CN3C(=O)c2cc3cc(OCCCN4CCC4)ccc3[nH]2)[C@H]2CCSSC2)CC1 | -17.2% (active) | -39.8% (active) | -64.4% (active) | -88.8% (active) | -30.2% (active) | -12.4% (active) | -51.5% (active) | -71.7% (active) | -9.25% (active) | -46.7% (active)
CSc1ccc(OCc2nc3ccccc3n2-c2cccc(NS(C)(=O)=O)c2)cc1 | 82.6% and 89.5% | 93.7% and 91.1% | 99.5% and 88.4% | 130% and 117% | 93.8% and 69.4% | 110% and 83.5% | 95.3% and 82.8% | 118% | 80.9% and 65% | 96.5% and 79.7%
Cc1nn(-c2ccccc2)c2nc(C)n(C(=O)N/N=C/c3cccc([N+](=O)[O-])c3)c(=O)c12 | 98.6% | 94% | 94.5% | 84.7% | 53.2% | 106% | 91.9% | 99.8% | 91.2% | 93.3%
COc1ccc2nc(NC(=O)c3ccc(N(C)C)cc3)sc2c1 | 42.5% | 31.9% | 75.7% | 93% | 75% | 111% | 99.5% | 94.5% | 95.9% | 52.9%
COc1ccccc1/C=C/c1cccc(NC(=S)NCCCCN(C)C)c1 | -30.5% (active) | -6.58% (active) | -58.5% (active) | -92.3% (active) | -79.7% (active) | -72.9% (active) | -82.4% (active) | -48.8% (active) | -24.2% (active) | -62.6% (active)
COc1cc(NC(=O)CSc2nnc(-c3ccc(-c4nc5ccc(Cl)cc5[nH]4)cc3)o2)cc(OC)c1OC | 35.7% | 25% | 62.6% | 71.4% | 64.8% | 109% | 52.7% | 21.7% | 53.3% | 63.6%
COc1ccc(-c2cc(C(=O)Oc3ccc(C=O)cc3OC)nn2-c2ccc(S(C)(=O)=O)cc2)cc1 | 84.9% | 70.4% | 103% | 125% | 89.7% | 122% | 112% | 93.4% | 112% | 101%
C=CC(=O)Nc1ccc(C(=O)/C=C/c2ccc(N(C)C)cc2)c(O)c1 | 2.78% (active) | 6.01% (active) | -8.4% (active) | 7.71% (active) | 39% | 11.7% | 15.8% | -18.3% (active) | 21.7% | 15.3%
COc1cc(CNC(=O)C[C@H](C)CCC=C(C)C)ccc1OCc1cn(-c2ccc(Cl)cc2Cl)nn1 | 79.8% | 90.7% | 29.3% | 91.7% | 49.7% | 26.1% | 72.3% | 101% | 48.4% | 32.9%
COc1ccc(NC(=O)Cn2c(/C=C/c3ccc([N+](=O)[O-])cc3)nc3ccccc3c2=O)cc1 | 88.9% | 90.6% | 45.8% | 76.4% | 16.4% | 33.6% | 59.6% | 60.2% | 29.9% | 39%
N#Cc1cc(-c2ccnc(Nc3ccc(N4CCN(C5COC5)CC4)cc3)n2)ccc1N1CCCC1 | 23% | 36.6% | 79.5% | 93.5% | 43.9% | 52.8% | 55.3% | 94.5% | 21.6% | 92.2%
c1n[nH]cc1-c1nc2ccc3[nH]ncc3c2c2c1CC1(CCOCC1)CC2 | 2.94% (active) | 49.8% | 35.4% | 87.7% | 70.2% | -0.483% (active) | 61.2% | 52.5% | 5.29% (active) | 96.5%
O=C1c2cccc3c(N4CCN(Cc5ccccc5)CC4)ccc(c23)C(=O)N1c1cccc(-c2nn(-c3ccccc3)cc2-c2nc3ccccc3s2)c1 | 87.3% | 103% | 115% | 107% | 105% | 102% | 89.5% | 102% | 106% | 104%
O=Cc1cncc(-c2ccc3ncnc(N4CCc5cc(F)c(Cl)cc54)c3c2)c1 | -4.69% (active) | 15.4% | 39.8% | 27.6% | 43.4% | 4.6% (active) | -41.2% (active) | 25.2% | -17.9% (active) | 34.8%
O=C(CSc1nc2sc3c(c2c(=O)n1-c1ccc(Cl)cc1)CCCC3)NNC(=O)c1ccc(F)cc1 | 46.3% | 83.2% | 35.4% | 73.8% | 83.9% | 90.5% | 63.3% | 119% | 79.9% | 77.6%
C#CCCCNCCNc1ccnc2cc(Cl)ccc12 | 2.22% (active) | 47.9% | 79.6% | 64.3% | 89.8% | 103% | 84.6% | 85.8% | 91.8% | 68.8%
COc1ccc(-n2c(NC(=O)N3CCN(C)CC3)c(C#N)c3ccccc32)cc1 | 31.5% | 41.6% | 66.8% | 55.1% | 43.3% | 55% | 34.2% | 42.6% | 27.3% | 59.5%
COc1cc(C=O)ccc1OC(=O)c1cc(-c2ccc(C)cc2)n(-c2ccc(S(C)(=O)=O)cc2)n1 | 121% | 94.7% | 105% | 109% | 105% | 107% | 111% | 119% | 116% | 107%
OCCn1cc(-c2nc3ccc4[nH]ncc4c3c3c2CCCC3)cn1 | -3.53% (active) | 31.4% | 44.7% | 97.8% | 64.2% | 14.6% | 52% | 58.8% | 21.6% | 76.8%
O=C(NNC(=O)c1ccc(OCc2nc3ccc(Cl)cc3[nH]2)cc1)Nc1ccc(Cl)c(Cl)c1 | 69.3% | 102% | 24% | 83.8% | 64.5% | 77.1% | 84.5% | 82.7% | 81.9% | 94.1%
